Data from the supplement of paper PMC6555819.

test system: FXR:RXRa (NR concentration 270 nM, RXRa partner concentration 90 nM); test: PBM binding z-score (relative to random genomic background probes); higher = stronger binding; sequences stand for … in GC…GCGATTGACAGCGTAGAATGAAGG
Procedure, shortened: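 Antibodies against each partner of ligand-free nuclear receptor dimers (one per run) detected binding on custom Agilent 4×180K protein-binding microarrays after 1 h incubation. The double-stranded probes had 34-nt variable regions carrying direct-repeat seeds, single-nucleotide variants, half-site ablations and random human genomic background sequences. Binding z-scores, from regression-normalized fluorescence, use the random background probes as reference.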

Compared with TCAAGTTGGTCAAAGGTCACACACTCGAAATGCG, ACTAGCAGGCCAAGGATCACTCAAGATTAGTCCG is lower in PBM binding z-score: 6.18 for the first, -0.313 for the second.

First: ACTTACGGGTCAGCGAGGTTATAGCACGCGTATA
Second: TCTATCAGTTGATTAGGGCAACCGAAACAGCGGA
The PBM binding z-score of the first is higher: 4.94 for the first, -0.144 for the second.

First: CCTTACGGGTCACTCCAGGTTATGGCATCGGAGT
Second: CCTTACGGGTCAAGGTTACAGCACGGGTGGTACG
The PBM binding z-score of the first is lower: 4.99 for the first, 5.94 for the second.

Compared with CGTCCAAGGTCAAGGTCAGTGACAGAGACTCGAA, ATCTCTAGGGAAAGTTCAGTGAAAGATCGATAGA is lower in PBM binding z-score: 7.96 for the first, 0.806 for the second.

Compared with ACAGACAGGTGATGAAGGTAACCCAGGCTATCAT, TCATATAGGTAAATGCGAGGTGAAAGTCCGATCT is higher in PBM binding z-score: -0.0743 for the first, 1.14 for the second.

Going from CAAACTAGGTCACAGAGGTCAAAGGCCGTGCGTA to CCTAGTTGGTGAGGAGGTCACACACCGGATATGA, the PBM binding z-score falls from 7.21 to 2.72.

Going from CCTGCTAGGTCATGGTCAGCTAATCTACAGTATG to ATATGTAAGTTACATCCGGGTCATTCAGGCTATG, the PBM binding z-score falls from 3.81 to 1.87.

First: TCTTGTAGATCAGCAGGTTAAGACAGCTGGCCAA
Second: TCTGCTAGGTCATTTGGTCAGCTAACGAGCTGCC
The PBM binding z-score of the first is lower: 0.409 for the first, 4.28 for the second.

Compared with CCTACTGGGCCACGAAAGGTCAGTGATTCAGTGA, CCTACTGGGCCAAGGTCATTTATCAGTCAAAGCA is higher in PBM binding z-score: 1.7 for the first, 3 for the second.

Going from ATATGTAGGTTACATCCGGGTCCTTCAGGCTATG to AGAATGAGGTTATACGTAGATTAGGGAAGAAAGT, the PBM binding z-score rises from 0.21 to 2.38.

Compared with CCTAGTTGGTCAAGGTCAGACACGCTATAGGTAC, TGATTGAGGTTAAAGATCAGGGAACGTGGCGTCG is higher in PBM binding z-score: 2.19 for the first, 3.41 for the second.
